According to PubChem BioAssay (NCI):
Compounds without any hit were thinned out: in the full panel of roughly 83,000, 20% have a hit.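 Single-dose data. Exposure time 48 hours. Values below 10 considered active.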 Activity calls are given as the source filed them.

Legend:
Assay in all cases: NCI-60 one-dose screen, 48 h (100 = growth as untreated, 0 = no growth, -100 = all killed)
Conditions in all cases: 10 µM unless noted
NCI-H23 lung = system: NCI-H23 lung
NCI-H226 lung = system: NCI-H226 lung
NCI-H322M lung = system: NCI-H322M lung
NCI-H460 lung = system: NCI-H460 lung
HOP-92 NSCLC = system: HOP-92 NSCLC
NCI-H522 lung = system: NCI-H522 lung
A549/ATCC NSCLC = system: A549/ATCC NSCLC
786-0 renal = system: 786-0 renal
COLO 205 colon = system: COLO 205 colon
HOP-62 NSCLC = system: HOP-62 NSCLC

Measured: growth

CCOc1c(C#N)nnc2c(C#N)c(NC(=O)c3ccccc3)nn12
inactive: NCI-H23 lung 90.8% | NCI-H226 lung 92.6% | NCI-H322M lung 95% | NCI-H460 lung 111% | HOP-92 NSCLC 89.3% | NCI-H522 lung 95% | A549/ATCC NSCLC 95% | 786-0 renal 98.4% | COLO 205 colon 107%

O=C1Nc2ccccc2/C1=C/c1cn(C(=O)c2c(Cl)cccc2Cl)c2ccccc12
inactive: NCI-H23 lung 56.9% | NCI-H226 lung 48.2% | NCI-H322M lung 90.4% | NCI-H460 lung 71.2% | HOP-92 NSCLC 49.1% | NCI-H522 lung 55.3% | A549/ATCC NSCLC 36.7% | 786-0 renal 57.1% | COLO 205 colon 41.7%

CCCCOc1nc2ccccc2cc1C1CNC(=O)c2ccccc2N1 (stereo not drawn)
active: NCI-H226 lung 0.702% | NCI-H460 lung 6.89% | NCI-H522 lung -13.6%
inactive: NCI-H23 lung 23.8% | NCI-H322M lung 47.2% | HOP-92 NSCLC 48.9% | A549/ATCC NSCLC 19.9% | 786-0 renal 26.2%

Cc1ccc(S(=O)(=O)NCC[C@@H]2C[C@H]2c2cc3ccccc3s2)cc1
inactive: NCI-H23 lung 93.2% | NCI-H226 lung 87.8% | NCI-H322M lung 101% | NCI-H460 lung 104% | HOP-92 NSCLC 101% | NCI-H522 lung 85.3% | A549/ATCC NSCLC 98.5% | 786-0 renal 100% | COLO 205 colon 120%

C=CCn1c(C)nc2cc(Nc3nc(Cl)nc4ccccc34)ccc21
inactive: NCI-H23 lung 97.9% | NCI-H226 lung 90.1% | NCI-H322M lung 109% | NCI-H460 lung 99.2% | HOP-92 NSCLC 91.9% | NCI-H522 lung 97.4% | A549/ATCC NSCLC 81.4% | 786-0 renal 87.8% | COLO 205 colon 126%

O=c1cc(-c2ccc(Cl)cc2)[nH]c2ccccc12
inactive: NCI-H23 lung 83.2% | NCI-H226 lung 87% | NCI-H322M lung 92.3% | NCI-H460 lung 90.8% | HOP-92 NSCLC 73.3% | NCI-H522 lung 80.9% | A549/ATCC NSCLC 91.2% | 786-0 renal 82.4% | COLO 205 colon 99.7%

Cn1c(=O)c2[nH]c(NN)nc2n(C)c1=O
inactive: NCI-H23 lung 107% | NCI-H226 lung 106% | NCI-H322M lung 118% | NCI-H460 lung 101% | HOP-92 NSCLC 95.7% | NCI-H522 lung 99.9% | A549/ATCC NSCLC 106% | 786-0 renal 98.7% | COLO 205 colon 109%

COc1ccc(/C=C/c2c(C(=O)/C=C/c3ccc(F)cc3)c(C)nc3ccccc23)cc1
inactive: NCI-H23 lung 47.8% | NCI-H226 lung 67.3% | NCI-H322M lung 82.7% | NCI-H460 lung 15.9% | HOP-92 NSCLC 73.5% | NCI-H522 lung 43.9% | A549/ATCC NSCLC 91.6% | 786-0 renal 65.4% | COLO 205 colon 79.8%

N=C1CCC(=N)c2c1c(O)c1ccccc1c2O
inactive: NCI-H23 lung 82.3% | NCI-H226 lung 87.3% | NCI-H322M lung 93.1% | NCI-H460 lung 173% | HOP-92 NSCLC 88.7% | NCI-H522 lung 91.6% | A549/ATCC NSCLC 95.2% | 786-0 renal 113%

CCCCN(CCCC)CC(C)(C)C(O)c1ccc(OC)c2ccccc12 (stereo not drawn)
inactive: NCI-H226 lung 51.7% | NCI-H322M lung 44.9% | NCI-H460 lung 39.1% | A549/ATCC NSCLC 63.5% | 786-0 renal 58.4% | COLO 205 colon 71%
active: NCI-H23 lung -1.81% | HOP-92 NSCLC -9.57% | NCI-H522 lung 4.57%

COCCc1ccc(OCC(O)CNC(C)C)cc1 (stereo not drawn)
inactive: NCI-H23 lung 98.5% | NCI-H226 lung 109% | NCI-H322M lung 99.2% | NCI-H460 lung 107% | HOP-92 NSCLC 73.1% | NCI-H522 lung 93.3% | A549/ATCC NSCLC 104% | 786-0 renal 97.8% | COLO 205 colon 106%

COC(=O)c1c2c(c[n+]([O-])c1C)C(=O)C=CC2=O
inactive: NCI-H23 lung 60.4% | NCI-H226 lung 98.1% | NCI-H322M lung 110% | NCI-H460 lung 98.4% | HOP-92 NSCLC 70.8% | A549/ATCC NSCLC 100% | 786-0 renal 91.6% | COLO 205 colon 33.5%
active: NCI-H522 lung -69.9%

CC(=O)n1c(-c2ccc(Cl)cc2)nc2c(c1=O)C(c1ccc(Cl)cc1)c1sc3c(Cl)cccc3c1O2 (stereo not drawn)
inactive: NCI-H322M lung 16.7%
active: NCI-H23 lung -0.859% | NCI-H226 lung 9.2% | NCI-H460 lung -30.4% | HOP-92 NSCLC 1.47% | NCI-H522 lung -32.9% | A549/ATCC NSCLC -63.7% | 786-0 renal -50.1% | COLO 205 colon -55.9%

C(=N\Nc1ncc(-c2cc3cc4c(cc3o2)OCO4)s1)/c1ccco1
active: NCI-H522 lung 8.73% | A549/ATCC NSCLC -10.1% | 786-0 renal 1.77% | COLO 205 colon 6.46%
inactive: NCI-H23 lung 20.9% | NCI-H226 lung 58.4% | NCI-H322M lung 77.3% | NCI-H460 lung 13.3% | HOP-92 NSCLC 63.2%

CCCCn1c(=O)c2c(nc3n2CCCN3CCc2ccc(OCC(=O)NCCN(CC)CC)cc2)n(CCCC)c1=O
inactive: NCI-H226 lung 72.9% | NCI-H322M lung 94.4% | HOP-62 NSCLC 56.1% | NCI-H460 lung 56.9% | HOP-92 NSCLC 27.8% | NCI-H522 lung 44.1% | A549/ATCC NSCLC 64.2% | 786-0 renal 11.3% | COLO 205 colon 25.7%
